Compound activity from PubChem.
A selection: hits, their analogues and other compounds. The true share with any hit is near 4%.
ROMK mod: modulators of human ROMK potassium channel; 130,000 compounds, 2% hits; B-score at 10 µM; Tet-inducible ROMK, thallium flux fluorescence; actives lie on both sides; AID 1918; P48048;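 active means signal ratio slope over the read window, or its plate-corrected B-score, at least 3 SD from the plate mean, either direction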;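 further: B-score of the F/F0 ratio slope over 7 to 12 s after thallium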
Target sequence (P48048 whole entry, looked up): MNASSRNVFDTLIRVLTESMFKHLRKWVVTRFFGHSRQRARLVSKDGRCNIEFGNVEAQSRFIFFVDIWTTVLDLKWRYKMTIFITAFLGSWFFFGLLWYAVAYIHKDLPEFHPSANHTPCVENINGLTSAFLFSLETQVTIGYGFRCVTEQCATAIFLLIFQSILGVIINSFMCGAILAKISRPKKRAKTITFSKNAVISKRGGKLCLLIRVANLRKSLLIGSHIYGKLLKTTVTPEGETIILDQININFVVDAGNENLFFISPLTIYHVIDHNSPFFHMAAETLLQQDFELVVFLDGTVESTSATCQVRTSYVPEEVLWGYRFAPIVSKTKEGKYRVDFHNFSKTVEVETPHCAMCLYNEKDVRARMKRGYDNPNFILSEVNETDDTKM
Arbovirus anti: arbovirus infection inhibition. arbovirus infection cell-based antiviral screen. inhibition, % at 10 µM. 200,000 compounds, 0.37% hits. AID 1251; in the data active means inhibition above about 30%
HSV augment: HSV replication enhancement | AID 1956 | HSV replication augmentation in cells, fold increase | maximum fold increase | 220,000 compounds, 0.005% hits; in the data active means maximum fold increase above about 1.5; inconclusive means no clear call, values can overlap the other calls; tested in PC3 cells
KCC2 mod: modulates chloride dependent transport by human KCC2; Q9H2X9; KCC2 cells, thallium flux FluoZin-2 fluorescence; B-score of Tl+ flux slope (higher = more flux/activation; lower = inhibition) at 10 µM; 190,000 compounds, 2.2% hits;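 active means thallium flux slope and its plate-corrected score both differing from the plate sample mean at a set confidence after two filtering rounds, in either direction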;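 further: slope of fluorescence scaled to starting intensity during 10 to 20 s after thallium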
Measles CPE: protection of cells from measles virus; 140,000 compounds, 1.5% hits; protection (pct of control), % at 4 µM; AID 841; Measles virus-infected cells, CPE protection, absorbance; in the data active means protection mostly above about 24%, no sharp cut-off; inactive means mostly below about 26%
An asterisk follows results filed as active; i = inactive; ? = inconclusive; / = not tested or not shown.

SMILES | ROMK mod | Arbovirus anti | HSV augment | KCC2 mod | Measles CPE
Nc1c2c(nc3ccc(Br)cc13)N(Cc1ccccc1)CC2 | -1.2 | 8 | i | 0.47 | 28*
COc1ccc(NC(=O)c2ccc(COc3ccccc3Br)o2)cc1OC | / | -35 | i | -6* | 2
COc1ccc2oc3ccccc3c(=O)c2c1 | / | / | i | -1.3 | /
COc1ccc(C2C(C(C)=O)=C(O)C(=O)N2c2nccs2)c(OC)c1 (centres undefined) | 0.36 | 0 | i | -0.9 | /
Cc1ccnc(NC(=S)NC(=O)c2cccs2)c1 | 0.47 | -5 | i | 26* | 26
C/C(=N\NC(N)=O)c1ccc(Cl)s1 | / | / | i | -0.86 | /
CCc1cc2c(cc3c(=O)n(CC(=O)NCCCN(CC)CC)nc(CC)n32)s1 | -0.1 | 7 | i | 1.2 | 9
O=C1NC2(CCc3ccccc3C2)C(=O)N1CCOc1cccc(Cl)c1 (centres undefined) | -0.76 | -1 | i | -0.63 | 23*
O=[N+]([O-])c1cccc(-n2nnnc2CN2CCCCCC2)c1 | / | 2 | i | / | 33*
N#CCSc1n[nH]c2nc3c(c(=O)n12)C1(CCCC1)Cc1ccccc1-3 | / | 13 | i | -3.5* | 1
CC(C)n1cc(NC(=O)c2cc(-c3ccccc3)on2)cn1 | 5.8* | -15 | i | 33* | 1
CCOC(=O)CNC(=O)c1ccc2[nH]c3ccccc3c2c1 | 0.22 | -6 | i | -1.8 | /
CC1CCCCC1NC(=O)/C(C#N)=C/c1ccc2c(c1)OCCO2 (centres undefined) | -2.4 | 8 | i | -1.5 | 14
CCS(=O)(=O)c1nc(S(=O)(=O)c2ccc(Cl)cc2)c(NCCOC)s1 | 1.3 | -1 | i | 0.0069 | /
O=C(CSc1nnnn1Cc1ccccc1)Nc1ccc2c(c1)OCO2 | / | -8 | i | -1.2 | 2
CC1CCCN(CC(=O)Nc2cccc([N+](=O)[O-])c2)C1 (centres undefined) | -0.18 | -6 | i | 0.0014 | 32*
O=C1C=C(c2ccccc2)OC(=O)C1C(=O)c1ccccc1 (centres undefined) | -0.52 | 8 | i | -0.021 | 27*
Cc1ccc(NC(=O)c2nc[nH]c2C(=O)Nc2ccc(C)cc2)cc1 | / | -7 | i | -0.93 | 59*
COC(=O)c1ccc2[nH]c(C)c(CN3CCCC3)c(=O)c2c1 | / | 11 | i | 0.24 | 48*
CN1CCN(C=Nc2nc3ccccc3nc2N2CCCC2)CC1 | -0.65 | -2 | ? | -0.94 | /
CCNC(=O)CN(c1ccc(CC)cc1)S(C)(=O)=O | -0.32 | 46* | i | 0.37 | 2
COc1ccc2c(c1)C1CC(C)(NC(=O)C1S(=O)(=O)c1ccc(F)cc1)O2 (centres undefined) | / | 7 | i | -0.39 | 69*
CCCOc1ccc(CC(CC(=O)O)(C(=O)O)C(=O)O)cc1 | / | 6 | i | -0.34 | 46*
CCN(CC)c1ccc(C(=O)NC(=S)N2CCN(Cc3ccc4c(c3)OCO4)CC2)cc1 | -3.3* | 3 | i | 17* | 8
Cn1cc(S(=O)(=O)Nc2ccc(Br)cc2F)c(=O)n(C)c1=O | / | 14 | i | -0.12 | 61*
SMILES | ROMK mod | Arbovirus anti | HSV augment | KCC2 mod | Measles CPE
C=CCOc1cccc(C2c3c(oc4ccc(F)cc4c3=O)C(=O)N2CCCN2CCOCC2)c1 (centres undefined) | / | 9 | i | 2 | /
O=C(Nc1nnc(-c2ccc3c(c2)CCCC3)o1)C1CCCCC1 | / | -9 | i | 0.76 | 11
Cn1c(O)c(N=Nc2nc(-c3ccccc3)cs2)c2ccccc21 | 2.8* | 4 | i | 52* | 10
CC(=O)/C(C#N)=C1\NC(=O)C(Cc2ccc(C)c(C)c2)S1 (centres undefined) | / | 19 | ? | 0.0092 | 69*
O=C1CC(N2CCC(Cc3ccccc3)CC2)C(=O)N1CCc1ccccc1 (centres undefined) | 0.26 | 30* | i | -1.6 | 6
CCCn1c(SCC(=O)Nc2nc(C)c(C(=O)OC)s2)nnc1C(C)C | / | -3 | i | 1.2 | 31*
COc1cccc(CN(C)Cc2nc(Cc3ccccc3Cl)no2)c1 | -0.23 | 0 | i | -0.52 | /
C/C=C/C(=O)OCC(=O)Nc1cc([N+](=O)[O-])ccc1Cl | 0.66 | 4 | i | 0.21 | 5
COCCN1C(=O)c2ccc(C(=O)Nc3nccs3)cc2C1=O | -0.25 | -2 | i | 0.065 | 30*
Cc1ccccc1C(=O)N1CCc2cc(-c3nc(NC(=O)Cc4ccc5c(c4)OCO5)sc3C)ccc21 | 0.3 | -8 | i | -0.015 | 62*
C/C=C/C(=O)OCC(=O)Nc1c(Cl)cccc1Cl | 0.35 | 2 | i | -0.43 | 30*
O=C1C(=O)N(Cc2ccccc2)C(=O)N1CCN1C(=O)c2ccccc2C1=O | -1.4 | 17 | i | -1.2 | /
CC(C)c1ccc(NC(=O)N2CCCC2C(=O)Nc2ccc(-n3cnnn3)cc2)cc1 (centres undefined) | -0.17 | 8 | i | 0.6 | /
Cc1cccc(NC(=O)c2cnn(-c3ccc(F)cc3)c2C2CCNCC2)c1C | -2.1 | 13 | i | 0.23 | /
CCC(OC(=O)C(NC(=O)c1ccccc1)c1ccccc1)C(=O)Nc1cc(C)on1 (centres undefined) | / | -1 | / | -0.2 | 47*
COc1cc2cc(CN(Cc3cccs3)C(=S)Nc3ccc(C)cc3)c(=O)[nH]c2cc1OC | 0.75 | 13 | / | -0.53 | 30*
Cc1ccc2nc(-c3ccccc3Cl)cc(C(=O)Nc3cc(C)on3)c2c1 | / | 34* | i | -0.67 | 9
COc1ccc(NC(=O)Cn2nnc(-c3ccccc3F)n2)cc1 | / | 0 | i | 1.1 | 49*
CCC(=O)Nc1cc(ON=C(C)C)cc([N+](=O)[O-])c1 | -0.23 | -4 | i | -0.45 | 96*
Cc1ccc(Sc2ncccc2NC(=O)c2ccccc2Cl)cc1 | -0.077 | / | i | 1 | /
Cc1ccc(-n2cnc(N)c2C(=O)c2cccc([N+](=O)[O-])c2)cc1 | / | / | i | 0.52 | /
Cc1cc(C)c(C)c(S(=O)(=O)N2CCN(c3ccc(O)cc3)CC2)c1C | 0.67 | -19 | i | -0.0078 | /
O=c1c2ccccc2[nH]c(=S)n1CCN1CCN(Cc2ccccc2)CC1 | -0.036 | -5 | i | 15* | 6
CCOC(=O)CNc1cccc(C(F)(F)F)c1 | -0.22 | 3 | i | -0.5 | /
Cc1cc(NC(=O)CN2C(=O)NC3(CCCCC3C)C2=O)no1 (centres undefined) | 0.56 | 8 | i | 0.18 | 6
SMILES | ROMK mod | Arbovirus anti | HSV augment | KCC2 mod | Measles CPE
CCc1ccc(S(=O)(=O)c2ccc(-n3nc(C)cc3N)cc2)cc1 | -1.2 | 33* | i | -0.77 | /
COC(=O)c1ccc(C(=O)NCCCCO)cc1 | 2.2 | 2 | i | 0.24 | /
COC(=O)COc1ccc(S(=O)(=O)N2CCN(c3ccccc3F)CC2)cc1C | / | -2 | i | -1.1 | 27*
Cc1c(/C=C/C(=O)c2ccc(O)cc2)cnn1C | / | 4 | i | 1 | 42*
COc1ccc(C(=O)COC(=O)c2cc(S(=O)(=O)NCc3ccccc3)ccc2O)cc1 | 0.52 | 1 | i | -0.016 | /
CCOC(=O)c1c(/N=C/C2=C(O)CC(C)(C)CC2=O)sc(C)c1C | 0.15 | -4 | i | -0.16 | 52*
CCCn1nnc(NC(=S)NC(=O)Cc2ccccc2)n1 | 0.72 | -2 | i | / | /
Oc1ccccc1C=Nc1ccccc1-c1nc2ccccc2[nH]1 | / | 7 | i | 0.66 | 58*
